Test results: the supplement of paper PMC6555819

Legend:
Assay in all cases: PBM binding z-score (relative to random genomic background probes); higher = stronger binding; sequences stand for … in GC…GCGATTGACAGCGTAGAATGAAGG
[1] = test system: RARb homodimer (NR concentration 270 nM)
Procedure, shortened: (§1)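 Antibodies against each partner of ligand-free nuclear receptor dimers (one per run) detected binding on custom Agilent 4×180K protein-binding microarrays after 1 h incubation. The double-stranded probes had 34-nt variable regions carrying direct-repeat seeds, single-nucleotide variants, half-site ablations and random human genomic background sequences. Binding z-scores, from regression-normalized fluorescence, use the random background probes as reference.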

[2] = test system: RARg:RXRa (NR concentration 270 nM, RXRa partner concentration 90 nM)
Procedure, shortened: as §1

[3] = test system: RARg homodimer (NR concentration 270 nM)
Procedure, shortened: as §1

[4] = test system: RXRa DBDmut IVT, anti-RXR (DBD mutation: RXRa K156A/R161A, NR concentration 90 nM)
Procedure, shortened: as §1

[5] = test system: RXRa homodimer (NR concentration 180 nM)
Procedure, shortened: as §1

[6] = test system: THRa:RXRa (NR concentration 90 nM, RXRa partner concentration 90 nM)
Procedure, shortened: as §1

[7] = test system: THRa homodimer (NR concentration 90 nM)
Procedure, shortened: as §1

[8] = test system: VDR homodimer (NR concentration 270 nM)
Procedure, shortened: as §1

| Sequence | PBM binding z-score [1] | PBM binding z-score [2] | PBM binding z-score [3] | PBM binding z-score [4] | PBM binding z-score [5] | PBM binding z-score [6] | PBM binding z-score [7] | PBM binding z-score [8] |
| --- | --- | --- | --- | --- | --- | --- | --- | --- |
| CAGCCAAGGTCAGGGCCAGTATAGGAGGAACGTT | 3.64 | 4.92 | 5.59 | 1.64 | 4 | 3.36 | 1.78 | 0.93 |
| ATCGACAGGTCGAAGGTGAGTATACCCACCCGAA | 0.661 | 1.8 | 1.51 | -0.283 | 2.37 | 0.716 | -0.432 | -0.198 |
| GCTTACGGGTCAAAGGTTGTAGCATGAATAGAAT | 2.84 | 5.74 | 4.09 | 2.43 | 8.07 | 3.2 | 0.00313 | 0.93 |
| ACCAGCAGGCCAAGTTTGGGTCACTCAAACAAAG | 2.33 | 2.44 | 1.51 | -0.217 | 0.731 | 2.61 | 0.952 | 0.435 |
| CATACAGGGTCAGCTAGGCGAGAGTAGGGACGGC | 3.12 | 4.39 | 4.53 | 1.72 | 4.02 | 3.05 | 1.01 | 0.943 |
| TCGAGTAGGTTACCAATGGGGCATTCTGCTTTCT | 0.45 | 0.898 | 0.393 | 0.539 | 0.447 | -0.229 | -0.884 | -0.862 |
| ACAGACAGGTGAGTGAAGTTAACTCAGCTGGACG | -0.414 | -0.0567 | 0.156 | -0.397 | 0.359 | -0.189 | -1.01 | -0.612 |
| TGAATGAGGTTATAAGATCAGGTAACGTTGCAAA | 0.391 | 1.41 | 1.13 | 0.758 | 1.87 | 2.61 | 1.06 | 0.507 |
| ATCGAAAGGTCGACGAGGTGCGTATACACCGTTT | 2.58 | 3.76 | 3.9 | 0.716 | 4 | 2.46 | -0.328 | 0.77 |
| CAAACTAGGTCACGAACGGTCAAAGTCGAATGAC | 4.43 | 5.69 | 6.24 | 1.66 | 4.56 | 4.08 | 1.74 | 1.44 |
| AGAATGAAGTTATTAAGATCAGGGAATTGCGGTC | -0.379 | -0.168 | -0.0523 | -0.232 | 0.116 | -0.108 | -0.315 | -0.263 |
| GCTTACGGGTCAAAGTTTATAGCATGAATAGAAT | 2.72 | 5.32 | 4.39 | 3.19 | 7.06 | 2.9 | -0.354 | 2.25 |
| AGAATGAAGTTACCAAAGATCAGGGAAACGCTTG | -0.995 | 0.125 | 0.206 | -0.628 | 0.402 | -0.228 | -1.02 | -0.257 |
| CAAACTAGGTCACCGGAAGGTAAAAGTCCGCATG | 3.46 | 5.33 | 5.29 | 1.61 | 3.87 | 3.69 | 1.84 | 1.01 |
| TCTTTTAGATCAAAGGTTAAGAAAGCCGAAGCCT | 1.42 | 1.81 | 1.01 | 1.32 | 2.81 | 1.33 | -0.158 | -0.294 |
| ACTAGCAGGCCAAGGGTCACTCAGGATTAGTCCG | 3.78 | 4.35 | 3.59 | 0.461 | 4.24 | 2.7 | 0.0494 | 1.22 |
| TCTCGGAGGAAACGAAGGTCAGAGCTTTCCAGAG | 2.69 | 1.88 | 1.53 | -0.239 | 1.5 | 1.38 | -0.547 | -0.0279 |
| CCTACTGGGCCGCGAAAGGTCATTGATTCAGTGA | 4.47 | 4.49 | 3.88 | 0.701 | 5.19 | 3.25 | 0.433 | 2.12 |
| ACAGACAAGTGAGTGAAGGTAACTCAGCTGGACG | -0.464 | -0.0696 | 0.0663 | -0.283 | -0.0064 | -0.0405 | -0.435 | -0.445 |
| TTACCAAGGTGAGTTGAGGTCGTTGATCCAACTC | 1.84 | 1.33 | 1.18 | 0.713 | 1.56 | 4.72 | 2.28 | 2.18 |
| TCATAAAGGTAAACAGGTGAAAGTCCGTAAGTTA | 1.37 | 1.34 | 0.882 | 1.53 | 1.74 | 1.22 | 0.368 | 0.647 |
| CCAACTAGGTCAAAGGTCAAAGTCGAGCCAACCA | 5.33 | 9.03 | 7.43 | 3.14 | 10.2 | 4.82 | 1.79 | 3.47 |
| CCGACTGGGGGAAGGTTACCATAACGCACAGCCA | 0.998 | 1.06 | 1.02 | -0.37 | 1.02 | 1.1 | 0.107 | 0.178 |
| TCATATAGGTATAGGTGAAAGTCGAACGATATGA | 0.405 | 0.646 | 0.511 | 0.538 | 1.13 | 0.242 | -0.544 | -0.127 |
| AATACAGGGTCAACGTAGGCCAGAGTACGCACAG | 3.8 | 6.08 | 5.84 | 3.18 | 6.81 | 4.35 | 1.24 | 3.28 |
| TCATATAGGCAAAAGGTGAAAGTCGGTGTGGTAA | 1.81 | 1.45 | 0.567 | 1.45 | 2.12 | 1.24 | 0.0725 | 0.163 |
| ACTAGCAGGCCAAGTTTGGGTAACTCAAACAAAG | -0.346 | -0.166 | 0.104 | -0.417 | -0.603 | 0.525 | -0.513 | -0.292 |
| ATCGAAAGGTTGACGAGGTGAGTATACACCGTTT | 1.28 | 1.47 | 1.51 | 0.0329 | 1.65 | 2.62 | 0.747 | 0.362 |
